# According to PubChem BioAssay:
# Tested on: Inhibin beta A chain (activin A)
# Assay: small molecules binding activin A – biochemical, small-molecule microarray, 635 nm fluorescence scan, primary screen (AID 1107);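 further: mouse activin A protein probed at 4.33 µg/mL on printed slides; score merges bound-protein fluorescence near 667 nm with spot signal-to-noise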
# Details: INHBA, higher = more signal
row,Compound,composite z-score
1,CC1CC/C=C\[C@H]2OC34C=CCN(c5ccc(Cl)cc5)C(=O)[C@H]3N(CCCCCCO)C(=O)[C@]4(C)C2C(=O)O1 (stereo partly drawn),0.0845
2,O=C(NC1CC1)[C@@H]1c2ccccc2C(=O)N(Cc2cc(C(F)(F)F)cc(C(F)(F)F)c2)[C@H]1c1ccc(CO)cc1,-0.547
3,COc1ccc([Si](C)(C)[C@@H]2[C@@H](CC(=O)N3Cc4ccccc4C[C@H]3CO)O[C@]3(C(=O)N(Cc4ccc(N5CCOC5=O)cc4)c4ccccc43)[C@H]2C)cc1,1.03
4,CN1C(=O)C2C(C1=O)C1C=C(CCCO)C2C(C2CC2)N1Cc1cccc(OC(F)(F)F)c1 (stereo not drawn),0.722
5,[N-]=[N+]=Nc1ccccc1[C@@H]1OC(c2ccc(OCCCO)cc2)=N[C@]1(Cc1ccccc1)C(=O)NCCN1CCOCC1,0.33
6,COC(=O)[C@@]1(Cc2ccccc2)N=C(c2ccc(OCCCO)cc2)O[C@H]1c1ccccc1CN=[N+]=[N-],1.09
7,Cc1ccc(N2C(=O)c3ccccc3[C@](C)(C(=O)NCCCN(C)C)[C@@H]2c2ccc(CO)cc2)nc1,0.573
8,CC(C)N1C(=O)C[C@@](C(=O)NCCN2CCOCC2)(c2ccc([N+](=O)[O-])cc2)[C@H]1c1ccc(CO)cc1,0.16
9,CN(C)CCCNC(=O)[C@@]1(Cc2ccccc2I)c2ccccc2C(=O)N(C2CCCCC2)[C@H]1c1ccc(CO)cc1,1.32
10,CC(C)N1C(=O)c2ccccc2[C@@H](C(=O)NCC(F)(F)F)[C@@H]1c1ccc(CO)cc1,0.935
11,CC(C)=C1C(=O)C(c2ccccc2)=C2CN3C(=O)N(CCc4ccccc4)C(=O)[C@]3(C)[C@H]21,1.02
12,COCCCNC(=O)[C@@]1(CCS(=O)(=O)c2ccccc2)COC(c2ccc(OCCCO)cc2)=N1,0.952
13,O=C1C2C=CC(C(O)C3CCCCC3)N(n3cnnc3)C2C(=O)N1Cc1ccccc1 (stereo not drawn),1.13
